Screens: PubChem, several laboratories
Rows were chosen to be rich in hits. Some 3.2% of all compounds tested hit in one or more screens of this group.
CHT allo act: allosterically activates the human high affinity choline transporter; Q9GZV3; CHT-expressing cells, membrane potential dye, choline EC20; hits give high values; LV-AA mutant CHT in HEK293 cells; B-score at 10 µM; hit rate 0.49% among 310,000; AID 488977;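 active = initial fluorescence not abnormally high and integrated response B-score, plate-corrected, over 3 SD above library mean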
Kir21 inh: inhibitors of mouse Kir2.1 inward-rectifier potassium channel; hit rate 0.85% among 310,000; P35561; B-score at 10 µM; HEK293-Kir2.1, FluxOR thallium flux fluorescence; hits give low values;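 active = fluorescence ratio B-score at or below minus 3 SD of library scores, with starting-brightness B-score within 2 SD, cut at about -4.2 in these data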;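 note: channel flux triggered by added potassium and thallium sulfate stimulus; B-score of peak minus minimum fluorescence over baseline after thallium stimulus; more negative B-score means stronger Kir2.1 block with less thallium influx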
ANO1 block: mouse TMEM16A channel inhibition, primary screen. Q8BHY3. AID 588511. HEK293 TMEM16A/YFP iodide influx fluorescence, ionomycin. normalized B-score (activity score, 25-100; higher = stronger inhibition) at 10 µM. hit rate 1.2% among 310,000;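 active = ratio plate-corrected score three or more library SD toward inhibition, starting fluorescence score within five deviations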;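 note: score derived from kinetic fluorescence span divided by baseline fluorescence per well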
Rce1 inh: blocks yeast Ras-converting enzyme. yeast membranes, quenched prenylated peptide cleavage fluorescence. calls only. hit rate 0.27% among 290,000;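 active = fall in fluorescence gain of 50% or more versus controls, with final raw signal at or below 3038400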
Target sequence (Q03530 whole entry, looked up): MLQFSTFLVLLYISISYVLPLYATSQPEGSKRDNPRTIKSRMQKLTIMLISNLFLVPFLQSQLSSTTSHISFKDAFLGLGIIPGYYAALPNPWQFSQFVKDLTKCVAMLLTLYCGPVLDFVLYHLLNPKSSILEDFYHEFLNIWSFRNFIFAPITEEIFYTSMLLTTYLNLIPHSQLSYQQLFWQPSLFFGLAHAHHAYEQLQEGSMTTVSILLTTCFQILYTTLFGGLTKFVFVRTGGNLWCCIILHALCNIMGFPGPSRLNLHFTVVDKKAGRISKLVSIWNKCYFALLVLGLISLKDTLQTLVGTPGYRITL
CHT block: human CHT choline transport inhibition | CHT-expressing cells, membrane potential dye, choline response; hits give low values | B-score at 10 µM | hit rate 0.86% among 310,000 | AID 488975;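 active = B-score over 3 SD under the library average, and starting fluorescence ratio not unusually high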;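 note: choline stimulus applied at its EC90 after an EC20 pre-addition; B-score computed on integrated fluorescence ratio after choline addition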
TMEM16A act: mouse TMEM16A channel activation, primary screen. Q8BHY3. HEK293 TMEM16A/YFP-H148Q/I152L, iodide quench fluorescence; hits give low values. B-score at 10 µM. hit rate 0.3% among 340,000. AID 623877;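 active = fluorescence-ratio B-score plate-corrected deviation score at least 3 library SD below zero, with starting fluorescence score within 5 deviations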;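 note: channel opened by trigger with iodide after compound preincubation; score built on the fluorescence ratio of max minus min over baseline; more negative score means more quench and so TMEM16A activation or potentiation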
CHT inh conf: confirmation of human choline transporter CHT inhibitors. CHT-expressing cells, choline membrane potential dye; LV-to-AA substituted CHT, HEK293 cells. hit rate 70% among 2,400. CHT activity remaining % of control (hits give low values), % at 10 µM. shares compounds with CHT block. AID 493221;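 active = choline transporter activity left, mean of duplicates at 10 µM, below buffer-only control mean minus 3 SD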;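 note: depolarization triggered by choline at its EC90 following an EC20 pre-addition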
HEK293 CHT ctr: activity in parental HEK293 cells lacking CHT; membrane potential dye, choline response; active = decrease or increase beyond buffer ±3SD; AID 493222; hit rate 4% among 2,400; shares compounds with CHT block; membrane potential ratio readout (active if shifted either direction beyond buffer ±3SD; no single direction) at 10 µM;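 note: parental cells lack the transporter so any hit is non-specific; ratio is peak minus trough fluorescence over baseline after EC90 choline challenge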
Each line names hits and unclear results; the compound was inactive in the other large screens (follow-up assays come after a bar, where shown).

Nc1ncnc2c(C3OC(CO)C(O)C3O)scc12 (stereo not drawn)	none (no result: CHT allo act, Kir21 inh, ANO1 block, Rce1 inh, CHT block)
Fc1ccc(-c2nc3ccccc3[nH]2)cc1	none
CCOc1cc2[nH]c(=S)n(C3CCN(Cc4ccccc4)CC3)c(=O)c2cc1OCC	CHT block -5.76 | CHT inh conf inactive | HEK293 CHT ctr inactive
Nc1ncnc2c1ncn2C1OC(C(=O)NC2CC2)C(O)C1O (stereo not drawn)	CHT block -5.1 (no result: Kir21 inh, Rce1 inh) | CHT inh conf 43.6% | HEK293 CHT ctr inactive
CCOC(=O)N1CCC(N2C(=O)c3ccc(C(=O)Nc4ccc(OC)cc4)cc3C2=O)CC1	none
O=C(Nc1cc([N+](=O)[O-])ccc1O)c1cccc(C(=O)Nc2cc([N+](=O)[O-])ccc2O)c1	none
S=C(NCCCN1CCOCC1)Nc1cccc(-c2nnc3n2CCCCC3)c1	CHT block -5.2 | CHT inh conf 61% | HEK293 CHT ctr inactive
CCCCN1C(=O)c2ccc(C(=O)NCCN3C(=O)S/C(=C\c4cccnc4)C3=O)cc2C1=O	none
CC(/C=C1\NC(=S)NC1=O)=C\c1ccccc1	CHT block -5.45 | CHT inh conf 67.6% | HEK293 CHT ctr inactive
O=C(O)C1CCC(C(=O)O)SS1 (stereo not drawn)	none (no result: CHT allo act, Kir21 inh, ANO1 block, Rce1 inh, CHT block)
CN(CCOc1ccccc1)C(=O)C1CCC(=O)N(CCN2CCOCC2)C1 (stereo not drawn)	none
COc1ccc(C)cc1NC(=O)C1CCN(C(=O)C2CC(=O)N(c3ccc(C)cc3)C2)CC1 (stereo not drawn)	none
COc1ccc(CCC(=O)N2c3ccccc3CC2C)cc1 (stereo not drawn)	CHT block -5.44 | CHT inh conf inactive | HEK293 CHT ctr inactive
CC1Cc2ccccc2N1C(=O)COC(=O)c1ccc(O)cc1 (stereo not drawn)	CHT block -5.49 | CHT inh conf 52.4% | HEK293 CHT ctr inactive
COc1ccc(C(=O)C[n+]2cccc(C)c2)cc1	CHT block -8.54 | CHT inh conf 6.4% | HEK293 CHT ctr inactive
Cc1cc(OCc2cc(C(=O)NCCN3CCCCC3CO)no2)cc(C)c1Cl (stereo not drawn)	CHT block -5.4 | CHT inh conf 49% | HEK293 CHT ctr inactive
COc1cc(SC)ccc1C(=O)NC1CCCCC1	CHT block -6.2 | CHT inh conf inactive | HEK293 CHT ctr inactive
Cc1ccccc1-n1nnnc1Sc1nnnn1-c1ccccc1	CHT block -4.99 (no result: Kir21 inh, Rce1 inh) | CHT inh conf 63.8% | HEK293 CHT ctr inactive
CC(C)NCC(O)c1ccc(O)c(O)c1 (stereo not drawn)	CHT block -6.4 | CHT inh conf 30% | HEK293 CHT ctr inactive
CCn1ccnc1CN(C)Cc1nc(Cc2cccc(C(F)(F)F)c2)no1	none
CCn1c(SCC(=O)Nc2ccccc2C(=O)OC)nnc1-c1ccc(N)cc1	none
CCOc1ccc(/C=C2\SC(=S)N(NS(=O)(=O)c3ccccc3)C2=O)cc1OC	CHT block -5.82 | CHT inh conf 56.1% | HEK293 CHT ctr inactive
CC(C)c1nnc(NC(=O)c2nc(S(=O)(=O)Cc3ccc(F)cc3)ncc2Cl)s1	CHT block -6.16 | CHT inh conf 19.4% | HEK293 CHT ctr inactive
CCCCCn1c(CCNC(=O)CCC)nc2ccccc21	CHT block -6.16 | CHT inh conf 60.0% | HEK293 CHT ctr inactive
Cc1ccc[n+](CC(=O)c2ccc(Br)cc2)c1	CHT block -10.2 | CHT inh conf 4.2% | HEK293 CHT ctr inactive
COc1cc(CC(=O)OCn2nnc3ccccc3c2=O)cc(OC)c1OC	none
COc1cc(/C=N/NC(N)=S)ccc1OCC(=O)N1CCOCC1	none
CC(C)CS(=O)(=O)C1=NSC2=NC(=O)/C(=C\c3ccc(OC(=O)c4ccco4)cc3)C(=N)N21	Kir21 inh -4.42, CHT block -6.91 | CHT inh conf 64.9% | HEK293 CHT ctr inactive
O=C(CCC1CCCC1)NCCCNC(=O)CCC1CCCC1	CHT block -6.47 | CHT inh conf 37.9% | HEK293 CHT ctr inactive
